Assay outcomes: PubChem BioAssay, National Center for Advancing Translational Sciences (NCATS)
Only some compounds are listed: those with a hit (about 7.3% of all), similar ones and a draw of the others.
SMN2 splice enh – increases expression of the SMN2 splice variant. HEK293 SMN2-luciferase splicing reporter, luminescence, 30-36 h. Potency, µM (top dose mostly 46.1 µM), inactives show at the top dose activity change, positive = activation, hits mostly activators. actives 2.8% (n = 210,000). AID 1458; also: % of control where 0% means no effect; nearly all actives have a fitted effect of over 55% in size
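HEK293 cells carry an SMN2 minigene-luciferase reporter in which exon 7 inclusion puts luciferase in frame. Cells were seeded at 2000 cells/well, attached for 10-12 hours, then exposed to compounds for 30-36 hours at 37C before ONE-Glo luminescence.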
FLuc modulator – firefly luciferase modulation, counter-screen for miR-21 project; actives 6.9% (n = 360,000); purified FLuc, Km substrates, luminescence inhibition; Potency, µM (top dose mostly 57.5 µM), for the others: top-dose activity change, negative = inhibition, usual class: inhibitors; P08659;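 also: plate controls were vehicle for no effect and reference inhibitor for full effect; nearly all actives have a fitted effect of over 55% in size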
Target sequence (P08659 whole entry, looked up): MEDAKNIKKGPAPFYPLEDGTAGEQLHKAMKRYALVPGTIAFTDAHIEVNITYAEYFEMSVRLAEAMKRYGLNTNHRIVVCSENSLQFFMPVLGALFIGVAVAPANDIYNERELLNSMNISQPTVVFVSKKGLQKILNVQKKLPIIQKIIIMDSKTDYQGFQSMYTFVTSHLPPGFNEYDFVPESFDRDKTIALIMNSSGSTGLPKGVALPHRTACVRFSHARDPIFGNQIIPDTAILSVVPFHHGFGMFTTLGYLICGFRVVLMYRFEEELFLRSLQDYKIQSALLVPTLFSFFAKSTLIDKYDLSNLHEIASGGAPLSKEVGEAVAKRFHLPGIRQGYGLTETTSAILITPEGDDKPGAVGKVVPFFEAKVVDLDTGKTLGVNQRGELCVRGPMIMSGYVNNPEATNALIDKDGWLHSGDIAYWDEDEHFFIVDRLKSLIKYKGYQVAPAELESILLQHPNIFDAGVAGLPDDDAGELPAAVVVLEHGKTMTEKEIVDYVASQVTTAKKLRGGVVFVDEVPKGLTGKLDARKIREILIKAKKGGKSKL
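Purified P. pyralis luciferase, 10 nM final, with Km-level 10 uM D-luciferin and 10 uM ATP in 50 mM Tris acetate pH 7.5, 10 mM Mg acetate, 0.01% Tween-20, 0.05% BSA; 6-point qHTS titration about 60 µM downward; luminescence read.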
Rab9 prom act – Rab9 promoter activation | Huh7 Rab9 promoter-luciferase reporter, luminescence, 24 h | Potency, µM (titrated, usually from 9.22 µM), for inactives: top-dose activation, negative = inhibition, usual class: activators | actives 2.8% (n = 320,000) | AID 485297; also: % of control where 0% means no effect; nearly all actives have a fitted effect of over 60% in size
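Promoter activation is measured as luciferase luminescence in Huh7 cells stably transfected with a Rab9 promoter–luciferase construct, following 24 h compound exposure at 37 °C and 10 min reagent incubation at ambient temperature.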
p53 reactivator – re-activators of mutant p53; H1299 p53-A138V BP100-luciferase reporter, luminescence, 24 h; Potency, µM (top dose mostly 92.2 µM), for the others: top-dose activity change, positive = activation, usual class: activators; actives 0.063% (n = 320,000); AID 504706; also: % of control where 0% means no effect; nearly all actives have a fitted effect of over 45% in size
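p53-null H1299 cells stably carrying temperature-sensitive p53-A138V and a BP100-luciferase reporter were pinned with compounds (4-point, 1:5 series) and held 24 hrs at 37 deg C. Luminescence was read 10 min after detection reagent.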
ELG1 genotox – genotoxicity induction in ELG1-luciferase HEK293T cells; HEK293T ELG1-luciferase reporter, luminescence, 16 h; Potency, µM (top dose mostly 46 µM), inactives show at the highest dose activity change, positive = activation, most hits filed as activators; actives 1.3% (n = 330,000); also: % of control where 0% means no effect; nearly all actives have a fitted effect of over 60% in size
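Genotoxic stress is detected as increased luminescence from luciferase-tagged ELG1 in HEK293T cells, measured with ONE-Glo after a 16 hr treatment at 37 °C.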
NPC1 prom act – activators of NPC1 promoter; Huh7 NPC1 promoter luciferase reporter, 24 h; Potency, µM (highest dose often 9.22 µM), for the others: at the highest dose activation, usual class: activators; actives 2.4% (n = 320,000); AID 485313; also: % of control where 0% means no effect; nearly all actives have a fitted effect of over 60% in size
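Huh7 reporter cells (NPC1 promoter driving luciferase) are dosed with compound for 24 h at 37 °C, 5% CO2; luciferase detection reagent is then added and luminescence measured after 10 min at ambient temperature.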
The depositor's hits bear a star; ? = inconclusive; nt = not tested or not shown; [ ] = remark or other dose. Calls follow the shape of the dose curve; as a rule, active = well fitted curve in the direction sought with a large enough effect; inconclusive = small, poorly fitted or top-dose-only effect, or another doubt; inactive = no such curve, though single readings can be large; an effect the other way counts as inactive or inconclusive. Potency is read from the fitted curve at half-maximal effect.

SMILES	SMN2 splice enh	FLuc modulator	Rab9 prom act	p53 reactivator	ELG1 genotox	NPC1 prom act
c1ccc(-c2nn3c(Cn4nnc5ccccc54)nnc3s2)cc1	6%	-14%	0%	-16%	11%	0%
C=CCOc1ccc(/C=C(\C#N)C(=O)Nc2ccccn2)cc1	nt	2.1µM*	4%	?	-1%[9.26 µM]	1%
COC(=O)C1=C(C)NC(C)=C(C(=O)OC)C1c1ccc2ccccc2n1	2%	3%	-1%	-6%	10%	-3%
ClC1(Cl)CC1CSc1nnc(-c2ccncc2)o1 (stereo unspecified)	nt	-17%	28%	nt	-10%	?
O=C(CSc1nc(O)cc(=O)n1-c1ccccc1)Nc1nc2ccccc2s1	nt	-8%	3%	2%	-1%	-2%
O=C(O)CCCC(=O)Nc1cccc(C(=O)Nc2ccccc2C(=O)O)c1	nt	?	-7%	1%	2%	-1%
CS(=O)(=O)c1ccc2nc(NC(=O)CS(=O)(=O)Cc3ccccc3)sc2c1	-6%	17µM*	11%	0%	1%	1%
CC(C)c1ccc(Nc2c(-c3ccc(N(C)C)cc3)nc3cnccn23)cc1	9%	?	nt	nt	nt	nt
CC(C)(C)c1ccc(OC(=O)N2CCOCC2)cc1	nt	15µM*	?	20%	?	4%
Cn1c(=O)n(C)c2cc(NC(=O)c3cc4ccccc4o3)ccc21	nt	?	28%	3%	16µM*	14%
COCc1ccc(C(=O)N(C)CC2CCCN(CCc3ccc(OC)cc3)C2)o1 (stereo unspecified)	nt	17µM*	?	?	?	?
CC(C)(C)OC(=O)N1CCC(c2c(C(=O)NCCN3CCOCC3)cnn2-c2ccc(F)cc2)CC1	nt	-3%	nt	nt	nt	nt
O=C(Nc1nccs1)c1csc2c1CCCC2	26%	13µM*	28%	19%	8%	28%
CC(C)[C@@H](CC(=O)N[C@@H]1CCCC[C@H]1C(=O)N[C@H](CC(=O)N[C@@H](CCC(=O)O)CC(=O)O)Cc1ccccc1)NC(=O)C[C@H](CO)NC(=O)[C@@H]1CNCC[C@H]1N	18%	nt	nt	nt	nt	nt
Cc1ccc(-c2nnc(N(C)C(=O)c3cccnc3)s2)cn1	13%	-2%	-5%	?	7%	1%
O=C(O)CSc1ccc([N+](=O)[O-])cc1[N+](=O)[O-]	-11%[9.22 µM]	nt	nt	nt	nt	nt
COc1cc(OC)cc(C(=O)Nn2c(C)nc3ccccc3c2=O)c1	13%	6%	-5%	-7%	-2%	0%
COc1ccccc1C(=O)Nc1cccc(SC)c1	21%	17µM*	16%	?	?	-2%
COC(=O)Nc1nc2ccc(C(=O)c3cccs3)cc2[nH]1	-7%	nt	-8%[46.1 µM]	nt	nt	?
CCCn1c(C)cc(C(=O)COC(=O)c2cc(S(=O)(=O)NCC(C)C)c(Cl)cc2Cl)c1C	?	9.5µM*	-6%	8%	8%	1%
O=C(O)CCC(=O)Nc1ccc(-c2nnc(-c3ccco3)o2)cc1	1%	?	-9%	3%	3%	2%
Cc1ccc(/C=C/C(=O)c2ccc(N3CCOCC3)cc2)s1	22µM*	0.34µM*	?	13%	9%	?
Cc1cccc(NC(=O)C(=O)NCCCc2ccccc2)c1	10µM*	?	?	?	23%	?
Cc1ccc(Cl)cc1NC(=O)CN1C(=O)CCc2ccccc21	nt	-1%	nt	nt	nt	nt
CCn1cc(Br)c(C(=O)Nc2ccc(OC)cc2)n1	14µM*	15µM*	29%	27%	?	?
SMILES	SMN2 splice enh	FLuc modulator	Rab9 prom act	p53 reactivator	ELG1 genotox	NPC1 prom act
CCOc1ccc(CNC(=O)c2cnc3c(C)cccn3c2=O)cc1	nt	1%	nt	nt	nt	nt
COC(=O)N1CCCc2cc(S(=O)(=O)NCc3ccccc3)ccc21	-6%	-10%	nt	nt	nt	nt
Cc1ccc(O)c(NC(=O)CCC2CCCCC2)c1	17%	7.6µM*	24%	10%	?	?
CCCn1c(=O)c2sccc2n2c(CCCC(=O)N3CCN(c4ccccc4)CC3)nnc12	nt	-3%	nt	nt	nt	nt
COc1ccc(C)cc1NC(=O)CN1C(=O)CCc2cc(S(=O)(=O)N3CCOCC3)ccc21	nt	-3%	nt	nt	nt	nt
CCCOc1ccc(Br)cc1-c1cc(-c2ccc(Cl)cc2)[nH]c1-c1ccncc1	-4%	nt	nt	nt	nt	nt
COc1ccc(-c2cc(C(=O)N3CCN(c4ncccn4)CC3)c3ccccc3n2)cc1	nt	0.67µM*	?	11%	0%	?
CC(C)[C@@H](CC(=O)N[C@@H]1CCNC[C@H]1C(=O)N[C@H](CC(=O)N[C@@H](CCC(=O)O)CC(=O)O)Cc1c[nH]c2ccccc12)NC(=O)C[C@H](CO)NC(=O)[C@@H]1CCCC[C@H]1N	12%	nt	nt	nt	nt	nt
CCCNC(=O)c1oc2ccc3c(c2c1C)C=CC(C)(C)O3	nt	11µM*	3.5µM*	20%	?	?
CC(C)c1ccc(NC(=O)CCc2ccccc2)cc1	nt	24µM*	?	-9%	?	26%
Cc1ccc(C(=O)Nc2ccc3c(c2)n(C)c(=O)c(=O)n3C)cc1	-6%	?	nt	nt	nt	nt
Cc1nn(C)c(=O)n1-c1ccc(OCc2ccccc2)cc1	11µM*	?	?	14%	16%	?
CCOc1cccc(/C=N/N2C(C)CCCC2C)c1O (stereo unspecified)	nt	17µM*	4%	8%	7%	-1%
Cc1c(C(=O)O)nnn1-c1ccccc1	6%	0%	4%	-15%	0%	-4%
CCOC(=O)C1=C(CBr)NC(=O)NC1C (stereo unspecified)	4%	-2%	2%	0%	-2%	-1%
Cc1ccc(NC(=O)C2CCN(S(=O)(=O)c3ccc4[nH]c5c(c4c3)CCCCC5)CC2)cc1	nt	-2%	nt	nt	nt	nt
CC(=O)N(\C=C/C=C/C=C1\Sc2ccccc2C1=O)c1ccccc1	-58%	7.6µM*	7%	14%	-5%	-2%
O=C(Nc1cccc(-c2cn3ccccc3n2)c1)c1ccccc1	?	4.8µM*	?	-1%	-2%	24%
Cc1cc(C)c(S(=O)(=O)N2CCC(N3CCN(Cc4ccc(F)cc4)C(=O)C3=O)CC2)c(C)c1	nt	0%	nt	nt	nt	nt
O=c1c2[nH]c3ccc(F)cc3c2ncn1C1CCCCC1	7%	-11%	4µM*	11%	14%	?
COc1ccc(NC(=O)c2ccccc2C)cc1	nt	9.5µM*	3.2µM*	6%	?	1.4µM*
CSc1nc(C)cc(Oc2ccc(=O)[nH]n2)n1	1%	-3%	0%	-1%	1%	-4%
